Assay results taken from PubChem BioAssay (NCATS).
Records with an inconclusive call do not appear. Activity calls are given as the source filed them. Calls follow the shape of the dose curve; as a rule, active = well fitted curve in the direction sought with a large enough effect; inconclusive = small, poorly fitted or top-dose-only effect, or another doubt; inactive = no such curve, though single readings can be large; an effect the other way counts as inactive or inconclusive.

Columns and labels:
[1] = qHTS of pediatric cancer cell lines to identify multiple opportunities for drug repurposing: Primary screen for SK-N-MC cells (AID 1347093)
How it was run: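 Metabolically active cells were quantified by ATP-dependent luminescence (CellTiter-Glo, 15 min at room temperature) following 48 h treatment. Cells had been plated at 500-1,000 per well and settled for 5 h beforehand.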

[2] = qHTS of pediatric cancer cell lines to identify multiple opportunities for drug repurposing: Primary screen for BT-37 cells (AID 1347094)
How it was run: (§1)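 Plated cells (500-1,000 per well, growth media) were allowed to settle for 5 hours, treated with compound dilutions for 48 hours, then lysed with CellTiter-Glo for 15 min at room temperature before luminescence reading.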

[3] = qHTS of pediatric cancer cell lines to identify multiple opportunities for drug repurposing: Primary screen for NB-EBc1 cells (AID 1347095)
How it was run: as §1

[4] = qHTS of pediatric cancer cell lines to identify multiple opportunities for drug repurposing: Primary screen for U-2 OS cells (AID 1347096); also: nearly all actives have a fitted effect of over 50% in size
How it was run: (§2)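 Cells (500-1,000/well) in growth media were settled 5 h at 37 degrees C, then given compounds for 48 h. Viability was read as CellTiter-Glo luminescence. Primary runs used MIPE at 11 points (0.78 nM-46 µM) and NPC at 8 points (0.59 nM-46 µM); follow-ups used 11 points.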

[5] = qHTS of pediatric cancer cell lines to identify multiple opportunities for drug repurposing: Primary screen for Saos-2 cells (AID 1347097); also: nearly all actives have a fitted effect of over 40% in size
How it was run: as §1

[6] = qHTS of pediatric cancer cell lines to identify multiple opportunities for drug repurposing: Primary screen for SK-N-SH cells (AID 1347098); also: nearly all actives have a fitted effect of over 65% in size
How it was run: (§3)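 Cells (500-1,000/well) rested 5 h, then received compounds for 48 h; metabolically active cells were measured by CellTiter-Glo luminescence. Final concentrations spanned up to 46 µM (MIPE, 11-point) or 0.59 nM-46 µM (NPC, 8-point) in primary screens, 11-point in follow-ups.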

[7] = qHTS of pediatric cancer cell lines to identify multiple opportunities for drug repurposing: Primary screen for NB1643 cells (AID 1347099); also: nearly all actives have a fitted effect of over 50% in size
How it was run: as §1

[8] = qHTS of pediatric cancer cell lines to identify multiple opportunities for drug repurposing: Primary screen for LAN-5 cells (AID 1347100)
How it was run: as §2

[9] = qHTS of pediatric cancer cell lines to identify multiple opportunities for drug repurposing: Primary screen for BT-12 cells (AID 1347101); also: nearly all actives have a fitted effect of over 25% in size
How it was run: as §3

[10] = qHTS of pediatric cancer cell lines to identify multiple opportunities for drug repurposing: Primary screen for Rh18 cells (AID 1347102); also: nearly all actives have a fitted effect of over 65% in size
How it was run: as §2

Measured: Potency
Potency is read from the fitted curve at half-maximal effect.

Fc1cc(Br)ccc1CBr
inactive: all assays above

OCCCBr
inactive: all assays above

COC1=CC(C)=C[C@@H](C)[C@@H](O)[C@@H](C)CC(C)=CC=C[C@H](OC)[C@H]([C@@H](C)[C@@H](O)[C@H](C)[C@@]2(O)C[C@@H](O)[C@H](C)[C@@H](C(C)C)O2)OC1=O
active: [1] 0.0021 µM | [2] 0.0034 µM | [3] 0.001 µM | [4] 37.2 µM | [5] 29.6 µM | [6] 0.0136 µM | [7] 0.0093 µM | [9] 0.0049 µM | [10] 14.8 µM

C[C@@H]1CC[C@@]2(OC1)O[C@H]1C[C@H]3[C@@H]4CC=C5C[C@@H](O[C@@H]6O[C@H](CO)[C@@H](O[C@@H]7O[C@@H](C)[C@H](O)[C@@H](O)[C@@H]7O)[C@H](O)[C@@H]6O[C@@H]6O[C@@H](C)[C@H](O)[C@@H](O)[C@@H]6O)CC[C@]5(C)[C@@H]4CC[C@]3(C)[C@@H]1[C@H]2C
active: [1] 1.32 µM | [2] 6.85 µM | [3] 4.69 µM | [4] 9.35 µM | [5] 5.9 µM | [6] 12.1 µM | [7] 5.9 µM | [8] 3.72 µM | [10] 4.18 µM

CC(=O)N(C)c1cccc(-c2ccnc3c(C(=O)c4cccs4)cnn23)c1
not listed: [6] | [10]
inactive: all other assays above

Nc1ccc([N+](=O)[O-])cc1
inactive: all assays above

Nc1ccc(Cl)cc1
inactive: all assays above

Cc1ccccc1-n1c(Cn2cnc3c(N)ncnc32)nc2cccc(C)c2c1=O
active: [1] 0.0209 µM | [2] 3.85 µM | [3] 0.743 µM | [4] 14.8 µM | [5] 0.132 µM | [6] 8.57 µM | [7] 0.59 µM | [8] 0.264 µM | [10] 1.05 µM

c1ccc2c(CN3CCNCC3)cccc2c1
active: [1] 29.6 µM
not listed: [7] | [8] | [10]
inactive: all other assays above

CC(C)NCC(O)c1ccc([N+](=O)[O-])cc1 (stereo not drawn)
not listed: [9]
inactive: all other assays above

O=[N+]([O-])c1ncc[nH]1
not listed: [7] | [9]
inactive: all other assays above

CCN1CCN(C(=O)Cc2ccc(Nc3ncc(F)c(Nc4ccc(C(=O)Nc5ccccc5Cl)cc4)n3)cc2)CC1
active: [1] 5.26 µM | [2] 12.2 µM | [3] 5.26 µM | [4] 7.43 µM | [5] 4.69 µM | [6] 21.5 µM | [7] 5.9 µM | [8] 0.469 µM | [10] 8.33 µM

CC[C@@]1(O)C(=O)OCc2c1cc1n(c2=O)Cc2cc3ccccc3nc2-1
active: [1] 0.0074 µM | [2] 0.0137 µM | [3] 0.0083 µM | [4] 1.18 µM | [5] 0.0469 µM | [6] 0.121 µM | [7] 0.0469 µM | [8] 0.0093 µM | [10] 0.296 µM

COC(=O)[C@@H](N)CCCN=C(N)N[N+](=O)[O-]
active: [1] 6.62 µM | [6] 6.07 µM | [7] 9.35 µM
not listed: [9]
inactive: all other assays above

CC1=C(C(=O)O)N2C(=O)[C@@H](N)[C@H]2SC1
not listed: [9]
inactive: all other assays above

Cc1c(C(=O)Nc2cccc(C(F)(F)F)c2)cc(-c2ccccc2)n1CCCN1CCOCC1
active: [1] 13.2 µM | [2] 27.3 µM | [3] 18.7 µM | [5] 18.7 µM | [6] 24.1 µM | [7] 23.5 µM | [8] 18.7 µM

CCCN(CCC)c1c([N+](=O)[O-])cc(S(N)(=O)=O)cc1[N+](=O)[O-]
active: [1] 38.6 µM | [2] 31.7 µM | [3] 30.6 µM | [5] 30.6 µM | [6] 49.8 µM | [7] 48.6 µM | [9] 28.2 µM

COC(=O)c1cncn1C(C)c1ccccc1 (stereo not drawn)
not listed: [5]
inactive: all other assays above

CC1(C)CC/C(=C/c2ccc(Cl)cc2)C1(O)Cn1cncn1 (stereo not drawn)
not listed: [5] | [6] | [8]
inactive: all other assays above

CCCCC(CC)COC(=O)c1ccccc1C(=O)OCC(CC)CCCC (stereo not drawn)
not listed: [5] | [6]
inactive: all other assays above
